Laboratory results as given in PubChem BioAssay.
For part of these data: Entries with a potency or affinity are not part of this list. Activity calls are given as the source filed them.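 How the source made its calls, unless noted: active means fluorescence ratio normalized to control raised more than 50% in primary screen plus both repeat runs; inactive means the rest.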

Tests used:
[1] = system: TRPC4 beta (transient receptor potential cation channel C4), mouse; experiment: activators of mouse TRPC4 channel, confirmation, cell-based, Fluo4 calcium, HEK293 TRPC4beta/mu-opioid, duplicates, 10 µM (AID 2426); settings: Fluo4 calcium fluorescence, at 10 µM; active compounds read high
[2] = system: transient receptor potential cation channel C4 beta (TRPC4), mouse; experiment: activators of mouse TRPC4 channel, confirmation, cell-based, second round, Fluo4, HEK293 TRPC4beta/mu-opioid, 1 µM (AID 2461;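 active means primary screen active and over 50% activation in each of two duplicate runs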); settings: Fluo4 calcium fluorescence, at 1 µM; active compounds read high
[3] = system: TRPC4 (transient receptor potential cation channel C4 beta), mouse; experiment: positive allosteric modulators of mouse TRPC4, confirmation, cell-based, second round, Fluo-4, HEK293 TRPC4beta/mu-opioid, 1 µM (AID 2554;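 active means primary screen hit whose fluorescence ratio, in both repeats, exceeds the weak agonist control mean by 3 SD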); settings: DAMGO EC20, Fluo-4 calcium flux, at 1 µM; active compounds read high
[4] = system: TRPC4 beta (transient receptor potential cation channel C4), mouse; experiment: positive allosteric modulators of mouse TRPC4, confirmation, cell-based, Fluo-4, HEK293 TRPC4beta/mu-opioid (AID 2555;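 active means primary screen hit whose calcium fluorescence ratio, in both repeats, exceeds the weak agonist control mean by 3 SD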); settings: DAMGO EC20, Fluo-4 calcium flux, at 10 µM; active compounds read high
[5] = biological target: Short transient receptor potential channel 4 (Mus musculus) (UniProt Q9QUQ5); experiment: inhibitors of mouse TRPC4 channel, confirmation, cell-based, Fluo4, HEK293 TRPC4beta/mu-opioid (AID 2636;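 active means calcium signal cut by more than 3 SD below the full-agonist control yet still positive, in both repeats and the earlier primary screen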); settings: DAMGO, Fluo4 calcium flux, at 10 µM; active compounds read high
Sequence of Short transient receptor potential channel 4 (Mus musculus) (Q9QUQ5 whole entry, looked up): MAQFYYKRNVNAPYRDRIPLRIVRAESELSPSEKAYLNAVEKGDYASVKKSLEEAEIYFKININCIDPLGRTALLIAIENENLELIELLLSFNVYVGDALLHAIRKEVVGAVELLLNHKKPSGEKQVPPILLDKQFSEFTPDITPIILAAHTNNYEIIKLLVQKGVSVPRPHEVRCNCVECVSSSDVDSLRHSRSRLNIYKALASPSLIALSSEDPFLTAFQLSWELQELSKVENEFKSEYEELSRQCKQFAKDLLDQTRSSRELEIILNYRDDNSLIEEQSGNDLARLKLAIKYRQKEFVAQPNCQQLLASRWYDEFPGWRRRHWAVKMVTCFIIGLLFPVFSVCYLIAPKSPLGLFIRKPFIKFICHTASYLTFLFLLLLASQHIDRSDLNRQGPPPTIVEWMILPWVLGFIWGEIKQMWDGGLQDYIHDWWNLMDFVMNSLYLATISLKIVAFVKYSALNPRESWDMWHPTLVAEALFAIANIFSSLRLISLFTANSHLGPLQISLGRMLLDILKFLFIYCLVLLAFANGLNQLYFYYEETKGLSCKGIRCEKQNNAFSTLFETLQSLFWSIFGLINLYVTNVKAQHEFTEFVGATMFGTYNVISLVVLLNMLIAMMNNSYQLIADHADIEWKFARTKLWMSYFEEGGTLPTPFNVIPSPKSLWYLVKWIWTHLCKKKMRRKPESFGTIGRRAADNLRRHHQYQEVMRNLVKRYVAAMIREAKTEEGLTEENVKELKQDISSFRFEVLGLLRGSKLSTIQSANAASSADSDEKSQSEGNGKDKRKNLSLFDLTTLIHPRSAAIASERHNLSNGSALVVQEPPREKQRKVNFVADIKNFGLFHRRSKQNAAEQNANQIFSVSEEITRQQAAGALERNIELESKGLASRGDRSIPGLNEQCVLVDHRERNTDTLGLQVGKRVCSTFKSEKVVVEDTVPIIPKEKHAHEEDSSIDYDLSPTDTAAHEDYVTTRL

[6] = biological target: Short transient receptor potential channel 4 (Mus musculus) (UniProt Q9QUQ5); experiment: inhibitors of mouse TRPC4 channel, confirmation, cell-based, second round, Fluo4, HEK293 TRPC4beta/mu-opioid, 1 µM (AID 2637;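 active means calcium signal ratio cut to more than 3 SD under the fully stimulated control mean yet still positive, in both repeats and the primary screen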); settings: Fluo4 calcium flux, DAMGO, at 1 µM; active compounds read high
[7] = biological target: Short transient receptor potential channel 4 (Mus musculus) (UniProt Q9QUQ5); experiment: mouse TRPC4 channel activators, dose response, cell-based, HEK293 TRPC4/mu-opioid, Fluo-4 calcium (AID 434937;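 active means primary screen activator hit with a dose response curve and TRPC4 channel activation at any tested dose; inactive means no activation, no dose response, or not a primary hit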)
[8] = biological target: Short transient receptor potential channel 4 (Mus musculus) (UniProt Q9QUQ5); experiment: TRPC4 positive allosteric modulators, dose response, cell-based, HEK293 TRPC4/mu-opioid, Fluo-4 calcium, EC20 DAMGO (AID 434941;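 active means earlier screen potentiator hit that boosts the TRPC4 ion channel at some dose, with a dose response; inactive means no potentiation, no dose response, or not a prior hit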;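 further: calcium entry triggered by an EC20 dose of DAMGO at the co-expressed mu-opioid receptor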)
[9] = biological target: Short transient receptor potential channel 4 (Mus musculus) (UniProt Q9QUQ5); experiment: mouse TRPC4 channel inhibitors, dose response, cell-based, HEK293 TRPC4/mu-opioid, Fluo-4 calcium (AID 434942;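 active means primary screen inhibitor hit that blocks the TRPC4 channel at some tested dose, yielding a dose curve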)
[10] = biological target: Short transient receptor potential channel 6 (Mus musculus) (UniProt Q61143); experiment: inhibition of mouse TRPC6 channel, confirmation, selectivity assay for TRPC4 inhibitor project, cell-based, HEK293, membrane potential dye, duplicate (AID 434948;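 active means active in primary screen and both duplicates, each dropping signal beyond three positive-control SD with fluorescence still positive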); settings: HEK293 TRPC6, membrane potential dye fluorescence, at 10 µM, stimulated with maximal-effect acetylcholine; active compounds read high
Sequence of Short transient receptor potential channel 6 (Mus musculus) (Q61143 whole entry, looked up): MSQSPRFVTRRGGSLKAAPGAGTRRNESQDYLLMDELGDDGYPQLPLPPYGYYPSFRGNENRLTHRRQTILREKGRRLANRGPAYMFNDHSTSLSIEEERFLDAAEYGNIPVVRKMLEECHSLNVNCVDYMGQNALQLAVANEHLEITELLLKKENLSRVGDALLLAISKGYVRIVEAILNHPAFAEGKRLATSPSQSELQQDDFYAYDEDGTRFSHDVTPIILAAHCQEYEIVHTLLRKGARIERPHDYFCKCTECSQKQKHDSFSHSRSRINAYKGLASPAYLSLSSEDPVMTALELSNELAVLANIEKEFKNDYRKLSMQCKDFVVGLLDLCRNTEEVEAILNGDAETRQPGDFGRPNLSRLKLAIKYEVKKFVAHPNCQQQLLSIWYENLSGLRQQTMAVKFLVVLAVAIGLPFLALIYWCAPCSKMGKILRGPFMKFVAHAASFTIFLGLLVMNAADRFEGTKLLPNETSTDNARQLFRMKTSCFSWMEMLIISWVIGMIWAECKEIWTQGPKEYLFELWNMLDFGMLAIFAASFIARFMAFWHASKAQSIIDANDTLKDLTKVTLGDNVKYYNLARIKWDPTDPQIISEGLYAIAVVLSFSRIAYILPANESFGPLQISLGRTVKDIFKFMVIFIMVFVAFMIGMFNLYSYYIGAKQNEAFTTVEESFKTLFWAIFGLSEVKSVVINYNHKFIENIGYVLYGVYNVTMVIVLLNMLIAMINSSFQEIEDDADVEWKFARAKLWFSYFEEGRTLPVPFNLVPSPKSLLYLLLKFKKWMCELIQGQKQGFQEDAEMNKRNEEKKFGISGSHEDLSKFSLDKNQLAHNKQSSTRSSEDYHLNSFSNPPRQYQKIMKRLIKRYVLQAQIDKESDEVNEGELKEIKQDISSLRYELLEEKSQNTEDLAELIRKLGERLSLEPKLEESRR

[11] = biological target: Short transient receptor potential channel 6 (Mus musculus) (UniProt Q61143); experiment: activation of mouse TRPC6 channel, confirmation, selectivity assay for TRPC4 activator project, cell-based, HEK293, membrane potential dye, duplicate (AID 434950;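 active means membrane potential signal rise above negative control mean plus 3 SD in both duplicates, also active in the earlier TRPC4 screen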); settings: HEK293 TRPC6, membrane potential fluorescence, at 10 µM; active compounds read high
[12] = biological target: Short transient receptor potential channel 6 (Mus musculus) (UniProt Q61143); experiment: TRPC6 potentiation by TRPC4 potentiator hits, confirmation, selectivity assay for TRPC4 potentiator project, HEK293 cells, membrane potential dye, duplicate (AID 434952;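 active means compound raising the membrane signal above positive-control mean plus 3 SD in both repeats, and a primary screen hit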); settings: HEK293 TRPC6, membrane potential dye fluorescence, at 10 µM, maximal acetylcholine added after compound; active compounds read high
[13] = biological target: Short transient receptor potential channel 4 (Mus musculus) (UniProt Q9QUQ5); experiment: calcium flux activators in TRPC4/5HT1a cells, counter-screen for TRPC4 activator project, cell-based, second counter screen, HEK293 TRPC4/5HT1a, Fluo-4 (AID 434977;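 active means calcium signal rise above buffer-control mean plus 5 SD in both duplicates, and also a hit in the primary screen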); settings: Fluo-4 calcium flux, at 10 µM; active compounds read high
[14] = calcium flux inhibitors in TRPC4/5HT1a cells, confirmation, counter-screen for TRPC4 inhibitor project, cell-based, second counter screen, HEK293 TRPC4/5HT1a, Fluo-4 (AID 434978;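 active means primary screen active whose calcium signal fell more than 3 SD beyond the full-serotonin control mean in both duplicate plates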;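 on outcome: serotonin given first at submaximal then at maximal dose after compound preincubation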); settings: Fluo-4 calcium flux, at 10 µM, serotonin added to trigger calcium flux; active compounds read high
[15] = system: TRPC4 (mouse), co-expressed with 5HT1a in HEK293; experiment: calcium flux potentiators in TRPC4/5HT1a cells, confirmation, counter-screen for TRPC4 potentiator project, cell-based, second counter screen, HEK293 TRPC4/5HT1a, Fluo-4 (AID 434979;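 active means signal rise over 3 SD above mean of control wells given weak agonist, in both repeats and first screen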); settings: Fluo-4 calcium flux, at 10 µM, serotonin added at its EC20 dose; active compounds read high
[16] = calcium flux activation in mu-opioid HEK293 cells, confirmation, counter-screen for TRPC4 activator project, cell-based, HEK293 mu-opioid receptor line (AID 449723;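 active means hit in primary screen, with calcium signal over 5 SD above buffer well mean in both duplicates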;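 further: counter screen cells carry the mu-opioid receptor alone and lack TRPC4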); settings: Fluo-4 calcium fluorescence, at 10 µM; active compounds read high
[17] = calcium flux enhancement in mu-opioid HEK293 cells, confirmation, counter-screen for TRPC4 allosteric potentiator project, cell-based, HEK293 mu-opioid receptor line (AID 449724;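 active means calcium signal rise more than 3 SD above the low-dose agonist control mean, in both duplicate plates and the primary screen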); settings: Fluo-4 calcium flux, at 10 µM, compound added before EC20 DAMGO stimulus; active compounds read high

## Cc1ccc(C)c(N2CCN(CCCNC(=O)CCn3c(=O)c4cccn4c4cccnc43)CC2)c1
[1]
  outcome: inactive
[2]
  outcome: inactive
[3]
  outcome: inactive
[4]
  outcome: inactive
[5]
  outcome: inactive
[6]
  outcome: inactive
[7]
  outcome: inactive
[8]
  outcome: inactive
[9]
  outcome: inactive
[10]
  outcome: inactive
[11]
  outcome: inactive
[12]
  outcome: inactive
[13]
  outcome: inactive
[14]
  outcome: inactive
[15]
  outcome: inactive
[16]
  outcome: inactive
[17]
  outcome: inactive

## O=C(NC1CCN(Cc2ccccc2)CC1)c1cccc(S(=O)(=O)Nc2cc(C(F)(F)F)ccc2Cl)c1
[1]
  outcome: inactive
[2]
  outcome: inactive
[3]
  potentiation: 13% (active)
[4]
  outcome: inactive
[5]
  outcome: inactive
[6]
  outcome: inactive
[7]
  outcome: inactive
[8]
  outcome: inactive
[9]
  outcome: inactive
[10]
  outcome: inactive
[11]
  outcome: inactive
[12]
  outcome: inactive
[13]
  outcome: inactive
[14]
  outcome: inactive
[15]
  potentiation: 22.2% (active)
[16]
  outcome: inactive
[17]
  outcome: inactive

## O=C1NC(c2ccccc2)=C(c2nc3ccccc3s2)C(c2ccccc2)N1 (stereo not given)
[1]
  outcome: inactive
[2]
  outcome: inactive
[3]
  outcome: inactive
[4]
  potentiation: 14% (active)
[5]
  outcome: inactive
[6]
  outcome: inactive
[7]
  outcome: inactive
[8]
  outcome: inactive
[9]
  outcome: inactive
[10]
  outcome: inactive
[11]
  outcome: inactive
[12]
  outcome: inactive
[13]
  outcome: inactive
[14]
  outcome: inactive
[15]
  potentiation: 24.2% (active)
[16]
  outcome: inactive
[17]
  outcome: inactive

## Cc1ccc(NS(=O)(=O)c2cc(C(=O)N3CCc4ccccc4C3)ccc2Cl)cc1
[1]
  outcome: inactive
[2]
  outcome: inactive
[3]
  outcome: inactive
[4]
  outcome: inactive
[5]
  outcome: inactive
[6]
  outcome: inactive
[7]
  outcome: inactive
[8]
  outcome: inactive
[9]
  outcome: inactive
[10]
  outcome: inactive
[11]
  outcome: inactive
[12]
  outcome: inactive
[13]
  outcome: inactive
[14]
  outcome: inactive
[15]
  potentiation: 9.01% (active)
[16]
  outcome: inactive
[17]
  outcome: inactive

## Clc1ccc(OCCn2ccnc2)c(Br)c1
[1]
  outcome: inactive
[2]
  outcome: inactive
[3]
  outcome: inactive
[4]
  potentiation: 13% (active)
[5]
  outcome: inactive
[6]
  outcome: inactive
[7]
  outcome: inactive
[8]
  outcome: inactive
[9]
  outcome: inactive
[10]
  outcome: inactive
[11]
  outcome: inactive
[12]
  outcome: inactive
[13]
  outcome: inactive
[14]
  outcome: inactive
[15]
  potentiation: 12.6% (active)
[16]
  outcome: inactive
[17]
  outcome: inactive

## Cc1ccc(Cn2c(=N)c(C(=O)NCC3CCCO3)cc3c(=O)n4ccccc4nc32)cc1 (stereo not given)
[1]
  outcome: inactive
[2]
  outcome: inactive
[3]
  outcome: inactive
[4]
  potentiation: 47% (active)
[5]
  outcome: inactive
[6]
  outcome: inactive
[7]
  outcome: inactive
[8]
  outcome: inactive
[9]
  outcome: inactive
[10]
  outcome: inactive
[11]
  outcome: inactive
[12]
  outcome: inactive
[13]
  outcome: inactive
[14]
  outcome: inactive
[15]
  potentiation: 19.2% (active)
[16]
  outcome: inactive
[17]
  outcome: inactive

## Cc1cc(C(=O)CN2C(=O)C(=O)N(CC(C)C)C2=O)c(C)n1-c1ccccc1F
[1]
  outcome: inactive
[2]
  outcome: inactive
[3]
  outcome: inactive
[4]
  outcome: inactive
[5]
  outcome: inactive
[6]
  outcome: inactive
[7]
  outcome: inactive
[8]
  outcome: inactive
[9]
  outcome: inactive
[10]
  outcome: inactive
[11]
  outcome: inactive
[12]
  outcome: inactive
[13]
  outcome: inactive
[14]
  outcome: inactive
[15]
  potentiation: 35.1% (active)
[16]
  outcome: inactive
[17]
  outcome: inactive

## O=C(Cc1cccs1)Nc1nc(-c2ccc(F)cc2F)cs1
[1]
  outcome: inactive
[2]
  outcome: inactive
[3]
  potentiation: 24% (active)
[4]
  potentiation: 65% (active)
[5]
  outcome: inactive
[6]
  outcome: inactive
[7]
  outcome: inactive
[8]
  outcome: inactive
[9]
  outcome: inactive
[10]
  outcome: inactive
[11]
  outcome: inactive
[12]
  outcome: inactive
[13]
  outcome: inactive
[14]
  outcome: inactive
[15]
  potentiation: 91.9% (active)
[16]
  outcome: inactive
[17]
  outcome: inactive

## O=C(COC(=O)CSc1ccc([N+](=O)[O-])cc1)NCCCc1ccccc1
[1]
  outcome: inactive
[2]
  outcome: inactive
[3]
  outcome: inactive
[4]
  outcome: inactive
[5]
  outcome: inactive
[6]
  outcome: inactive
[7]
  outcome: inactive
[8]
  outcome: inactive
[9]
  outcome: inactive
[10]
  outcome: inactive
[11]
  outcome: inactive
[12]
  outcome: inactive
[13]
  outcome: inactive
[14]
  outcome: inactive
[15]
  outcome: inactive
[16]
  outcome: inactive
[17]
  outcome: inactive

## CC(C)Cc1nc(N2CCN(C(=O)C(C)C)CC2)c(C#N)c2c1CCC2
[1]
  outcome: inactive
[2]
  outcome: inactive
[3]
  outcome: inactive
[4]
  potentiation: 33% (active)
[5]
  outcome: inactive
[6]
  outcome: inactive
[7]
  outcome: inactive
[8]
  outcome: inactive
[9]
  outcome: inactive
[10]
  outcome: inactive
[11]
  outcome: inactive
[12]
  outcome: inactive
[13]
  outcome: inactive
[14]
  outcome: inactive
[15]
  outcome: inactive
[16]
  outcome: inactive
[17]
  outcome: inactive

## Cn1c(C(=O)N[C@@H](C(=O)O)c2ccccc2)cc2cc(Cl)ccc21
[1]
  outcome: inactive
[2]
  outcome: inactive
[3]
  outcome: inactive
[4]
  outcome: inactive
[5]
  outcome: inactive
[6]
  outcome: inactive
[7]
  outcome: inactive
[8]
  outcome: inactive
[9]
  outcome: inactive
[10]
  outcome: inactive
[11]
  outcome: inactive
[12]
  outcome: inactive
[13]
  outcome: inactive
[14]
  outcome: inactive
[15]
  outcome: inactive
[16]
  outcome: inactive
[17]
  outcome: inactive

## Cc1cc(N2CCN(C)CC2)n2cc(-c3ccc(F)cc3)nc2n1
[1]
  outcome: inactive
[2]
  outcome: inactive
[3]
  potentiation: 11% (active)
[4]
  outcome: inactive
[5]
  outcome: inactive
[6]
  outcome: inactive
[7]
  outcome: inactive
[8]
  outcome: inactive
[9]
  outcome: inactive
[10]
  outcome: inactive
[11]
  outcome: inactive
[12]
  outcome: inactive
[13]
  outcome: inactive
[14]
  outcome: inactive
[15]
  potentiation: 26.1% (active)
[16]
  outcome: inactive
[17]
  outcome: inactive

## COC(=O)c1ccccc1NC(=O)CCC(=O)N1CC(C)Oc2ccc(C)cc21 (stereo not given)
[1]
  outcome: inactive
[2]
  outcome: inactive
[3]
  outcome: inactive
[4]
  outcome: inactive
[5]
  inhibition: 75% (active)
[6]
  outcome: inactive
[7]
  outcome: inactive
[8]
  outcome: inactive
[9]
  outcome: inactive
[10]
  outcome: inactive
[11]
  outcome: inactive
[12]
  outcome: inactive
[13]
  outcome: inactive
[14]
  inhibition: 44% (active)
[15]
  outcome: inactive
[16]
  outcome: inactive
[17]
  outcome: inactive

## Oc1c(Br)cc(Br)c(/C=N/n2c(-c3ccccc3)n[nH]c2=S)c1Br
[1]
  outcome: inactive
[2]
  outcome: inactive
[3]
  outcome: inactive
[4]
  potentiation: 18% (active)
[5]
  outcome: inactive
[6]
  outcome: inactive
[7]
  outcome: inactive
[8]
  outcome: inactive
[9]
  outcome: inactive
[10]
  outcome: inactive
[11]
  outcome: inactive
[12]
  outcome: inactive
[13]
  outcome: inactive
[14]
  outcome: inactive
[15]
  outcome: inactive
[16]
  outcome: inactive
[17]
  outcome: inactive

## CSc1ccc2nnc(-c3cccc(F)c3)n2n1
[1]
  outcome: inactive
[2]
  outcome: inactive
[3]
  outcome: inactive
[4]
  potentiation: 43% (active)
[5]
  outcome: inactive
[6]
  outcome: inactive
[7]
  outcome: inactive
[8]
  outcome: inactive
[9]
  outcome: inactive
[10]
  outcome: inactive
[11]
  outcome: inactive
[12]
  outcome: inactive
[13]
  outcome: inactive
[14]
  outcome: inactive
[15]
  potentiation: 26.8% (active)
[16]
  outcome: inactive
[17]
  outcome: inactive
